Laboratory results taken from PubChem BioAssay AID588391 (Broad Institute, 2011).
The whole screen tested about 350,000 compounds, of which about 180 (0.051%) were called active. Many of the other results were omitted from the sample, so actives are more common in it than they were. A number with no mark means an inactive call.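 Rule for the calls: active = mean inhibition across replicates of 30% or more, whatever share of single replicates reach that level; inconclusive = mean inhibition below 30% while every single replicate reaches 30%; inactive = the rest.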

Each molecule was assayed against Protein disulfide-isomerase (Homo sapiens) (UniProt P07237) (assay: blockers of PDI-driven insulin aggregation – biochemical, turbidity, single point, plate reader, primary screen (AID 588391;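 note: absorbance from insulin aggregation driven by PDI reduction with DTT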)). Conditions: A650, 90 min, at 10 µM, stronger effect = higher value.
Sequence of Protein disulfide-isomerase (Homo sapiens) (P07237 whole entry, looked up): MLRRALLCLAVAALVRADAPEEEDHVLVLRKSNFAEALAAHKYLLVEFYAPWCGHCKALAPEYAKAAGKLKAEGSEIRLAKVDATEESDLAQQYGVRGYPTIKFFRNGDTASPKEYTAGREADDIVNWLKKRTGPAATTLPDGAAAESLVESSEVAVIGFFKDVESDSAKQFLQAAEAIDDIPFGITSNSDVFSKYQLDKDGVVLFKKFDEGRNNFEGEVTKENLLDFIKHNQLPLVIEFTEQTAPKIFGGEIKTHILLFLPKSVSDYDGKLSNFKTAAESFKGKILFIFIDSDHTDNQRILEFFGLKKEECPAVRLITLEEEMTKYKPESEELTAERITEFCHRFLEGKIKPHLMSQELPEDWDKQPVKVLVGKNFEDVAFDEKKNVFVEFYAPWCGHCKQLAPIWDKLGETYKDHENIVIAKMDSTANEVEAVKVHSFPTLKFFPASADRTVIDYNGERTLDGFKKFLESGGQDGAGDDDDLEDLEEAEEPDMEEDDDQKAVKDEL
`COc1ccc(NC(=O)C2(C)Cc3c(-c4cccc(NC(C)=O)c4)ccnc3O2)cc1OC` (stereo not drawn) showed an inhibition of -9.6%.
With `CC(C)(C)c1ccc(/C=C2\SC(=O)N=C2N)cc1` the inhibition was 7.63%.
`COCOc1cccc(CN2CCC(C)(Oc3ccc(SC)cc3)C2)c1` (stereo not drawn) showed an inhibition of -14.7%.
Molecule `COc1cncc(-c2cnc3sc(NCCc4ccccn4)nn23)c1` has an inhibition of -1.86%.
Molecule `CC(C)c1cccc(-c2csc(C(O)c3ccccc3)n2)c1` (stereo not drawn) has an inhibition of 4.52%.
Work on `CCc1nc2c(OCc3ccc(C(F)(F)F)cc3)cccn2c1N(C)C(=O)CC(C)C` yielded an inhibition of -3.58%.
Molecule `CCOc1ccc(Cl)cc1-c1cc(C(=O)NCc2cccs2)[nH]n1` has an inhibition of 5.86%.
In the case of `Oc1cccc2cc(-c3ccncc3)cnc12`, the inhibition is reported as -15.1%.
`COc1ccc(-c2cc(NC(C)=O)c3ncc(-c4cc(OC)c(OC)c(OC)c4)n3c2)cn1` gave an inhibition of -21.1%.
With `OC[C@H]1O[C@@H](c2nc(-c3nc(-c4ccc(F)cc4)no3)cs2)[C@H](O)[C@@H](O)[C@H]1O` the inhibition was 9.06%.
With `CCNC(=O)C1(C)CCN(C(=O)c2ccccc2)C1` (stereo not drawn) the inhibition was -56.1%.
For `O=C(Nc1ccc(Cl)c(C(F)(F)F)c1)C1Cc2c(-c3ccccc3Oc3ccccc3)ccnc2O1` (stereo not drawn), the inhibition was -5.07%.
Work on `COc1cccc(-c2ccc3c(c2)N(Cc2ccccc2OC)C(=O)C(C)S3)c1` (stereo not drawn) yielded an inhibition of 0.226%.
`CC1(C(=O)NCc2ccc3c(c2)OCO3)CCN1CCc1ccccc1` (stereo not drawn) gave an inhibition of 3.4%.
`COc1ccc(S(=O)(=O)N2CCCCC2c2cc(C(=O)NCc3ccc(F)cc3)no2)cc1` (stereo not drawn) gave an inhibition of -0.518%.
In the case of `COc1ccc(C(C)(O)c2nc(-c3cc(F)cc(F)c3)cs2)cc1` (stereo not drawn), the inhibition is reported as -18.6%.
`CCCNC(=O)c1cc(C2CCCCN2S(=O)(=O)c2cn(C)cn2)on1` (stereo not drawn) showed an inhibition of -5.28%.
Work on `CCOC(=O)c1c(-c2ccccc2)oc2cc(Br)c(O)c(C=O)c12` yielded an inhibition of 6.15%.
Work on `CNc1cncc(-c2ccc(NS(C)(=O)=O)cc2)n1` yielded an inhibition of -0.527%.
Molecule `CCc1nc2ccc(C(=O)NCc3ccc(OC)cc3)cn2c1N(CC)Cc1cccc(Br)c1` has an inhibition of 19.2%.
With `CC(C)NC(=O)C1(C)CCCCCN1C(=O)c1ccc(-c2ccccc2)cc1` (stereo not drawn) the inhibition was 0.373%.
With `Cc1ccc(CNC(=O)Nc2nnc([C@H]3C[C@H](O)[C@@H](CO)O3)s2)cc1` the inhibition was -0.839%.
`CN1CCN(C(=O)c2ccc(-c3cc4nc(NCc5cccnc5)n(C)c(=O)c4s3)cc2)CC1` was tested, and the inhibition was 16.2%.
Work on `O=C(O)c1ccccc1-c1cccc2nncn12` yielded an inhibition of 9.27%.
Work on `CC1(C(=O)NCc2ccc(F)c(F)c2)Cc2c(-c3ccc4c(c3)OCO4)ccnc2O1` (stereo not drawn) yielded an inhibition of 5.69%.
For `CS(=O)(=O)/C(C#N)=C/c1cccn1S(=O)(=O)c1ccc([N+](=O)[O-])cc1`, the inhibition was 6.24%.
Work on `O=C(NCc1ccc(F)cc1)c1cc(C2CCCCN2C(=O)c2ccccn2)on1` (stereo not drawn) yielded an inhibition of -12%.
For `CC(C)Nc1nc(NCCOc2ccccc2Cl)c2sccc2n1`, the inhibition was 0.492%.
In the case of `Nc1nc(CSc2nnnn2-c2ccccc2)nc(Nc2ccccc2)n1`, the inhibition is reported as -5.2%.
`CC1(Cc2cccc(C#N)c2)C(=O)Nc2ccc(-c3cccc(C(F)(F)F)c3)cc21` (stereo not drawn) was tested, and the inhibition was 10.6%.
With `OC(c1ccc(F)cc1)c1ncc(-c2cccc(C(F)(F)F)c2)[nH]1` (stereo not drawn) the inhibition was -1.07%.
With `COc1ccc(NC(=O)C2(C)Cc3c(-c4cccc(NC(C)=O)c4)ccnc3O2)cc1` (stereo not drawn) the inhibition was -2.98%.
With `CC1(C(=O)NS(=O)(=O)c2cccc(F)c2)CCN1C(=O)Cc1cc(F)ccc1F` (stereo not drawn) the inhibition was 9.62%.
Molecule `O=C(Nc1ccc(N2CCOCC2)cc1)c1cccc2c(-c3ccc(F)c(F)c3)coc12` has an inhibition of 6.12%.
`CC1(C(=O)NS(=O)(=O)c2cccc(OC(F)F)c2)CCN1C(=O)COc1ccc(Cl)cc1` (stereo not drawn) was tested, and the inhibition was -2.12%.
With `O=C(CCC(=O)N/N=C/c1ccc(Br)o1)N/N=C/c1ccc(Br)o1` the inhibition was -7.35%.
In the case of `OC(c1cc(Cl)cc(Cl)c1)c1ncc(-c2ccccc2C(F)(F)F)[nH]1` (stereo not drawn), the inhibition is reported as -0.656%.
Molecule `OC[C@@H]1CN(Cc2ccncc2)C[C@H](n2cnc3c(N4CCN(c5ccccc5)CC4)ncnc32)O1` has an inhibition of -1.41%.
Work on `CCOC(=O)c1c(NC(C)=O)sc2c(O)c(Br)ccc12` yielded an inhibition of 3.13%.
Work on `COc1ccccc1CNC(=O)c1cc(-c2cc(Cl)ccc2C)n[nH]1` yielded an inhibition of -1.01%.
`Cc1cc(O)ccc1-c1cc(C(=O)NCc2cc(C(F)(F)F)cc(C(F)(F)F)c2)[nH]n1` showed an inhibition of -11.3%.
Molecule `COc1ccc(Br)c(Cn2c(C)c(C(=O)NCc3cccs3)sc2=O)c1` has an inhibition of 6.08%.
Molecule `CN(C)CCNC(=O)c1cccc(-c2cnc3c(NC=O)cc(-c4cccc(C(F)(F)F)c4)cn23)c1` has an inhibition of 4.96%.
Molecule `CCCNC(=O)C1(C)CCN1C(=O)Cc1ccc(-c2ccccc2)cc1` (stereo not drawn) has an inhibition of 12.7%.
`CCOC(=O)c1c(-c2ccccc2)oc2cc(Br)c(O)cc12` was tested, and the inhibition was 36.3% (active).
Molecule `CCCNC(=O)c1cc(C2CCCCN2C(=O)OC)on1` (stereo not drawn) has an inhibition of 5.56%.
For `CN(C)CCNC(=O)c1ccc(-c2cn3c(-c4ccc(Oc5ccccc5)cc4)cnc3cn2)cc1`, the inhibition was -1.11%.
With `O=C(NC(c1ccc(Cl)cc1)c1cnccn1)C1CCN(Cc2ccc(Cl)cc2)CC1` (stereo not drawn) the inhibition was -28.5%.
With `OC(c1ccccc1)c1nc(-c2cnc3ccccc3c2)cs1` (stereo not drawn) the inhibition was 4.04%.
`O=C(NCc1ccc(F)cc1)c1cc(C2CCCCN2C(=O)c2cccs2)on1` (stereo not drawn) showed an inhibition of -0.163%.
Work on `CC(C)Cc1ccc(-c2cc3nc(NCc4cccc(Cl)c4)ccn3n2)cc1` yielded an inhibition of -8.06%.
Molecule `CCCS(=O)(=O)NC(=O)C1(C)CCN(C(=O)c2sccc2C)C1` (stereo not drawn) has an inhibition of 4.32%.
Work on `CC1(C(=O)NS(=O)(=O)c2cccc(OC(F)F)c2)CCN1C(=O)C1CC1` (stereo not drawn) yielded an inhibition of -4.8%.
`CSc1ccc(CNC(=O)C2(C)CCCN2C)cc1` (stereo not drawn) was tested, and the inhibition was -9.77%.
For `CC1(Cc2ccccc2C#N)C(=O)Nc2ccc(-c3ccc4[nH]ccc4c3)cc21` (stereo not drawn), the inhibition was 7.54%.
With `CCOC(=O)c1c(CN(C)C)n(-c2ccccc2)c2cc(Br)c(O)cc12` the inhibition was 39.9% (active).
`CC1(C(=O)Nc2cccc3c2CCCC3)CCN1C(=O)C1(c2ccccc2)CC1` (stereo not drawn) showed an inhibition of -0.663%.
`COc1ccc(-c2ccc(C(=O)NCCN3CCOCC3)c3occc23)c(C)c1` was tested, and the inhibition was 0.104%.
`CC(=O)Nc1ccc(C=CC(=O)c2ccc([N+](=O)[O-])cc2)cc1` showed an inhibition of -14.3%.
`CCc1nc2ccc(C(=O)NC3CCN(Cc4ccccc4)CC3)cn2c1N(CC)CCOC` gave an inhibition of -3.56%.
`CCCc1ccc(C(O)c2ncc(-c3cccc(OC)c3)[nH]2)cc1` (stereo not drawn) gave an inhibition of -4.13%.
`CC=CCn1c(SCCCc2ccccc2)nc2c1c(=O)[nH]c(=O)n2C` was tested, and the inhibition was 8.5%.
In the case of `Cc1cccnc1C(NC(=O)C1CCN(Cc2ccc(Cl)c(Cl)c2)CC1)c1ccc(Cl)cc1` (stereo not drawn), the inhibition is reported as -20.8%.
Molecule `Cc1cccn2c(CNCC(C)Oc3cccnc3)c(C(=O)N3CCOCC3)nc12` (stereo not drawn) has an inhibition of 3.93%.
With `CC(=O)Nc1ccc(CNc2nc(NCCN(C)C)nc3cc(-c4ccccc4)sc23)cc1` the inhibition was -1.45%.
`CC(C)Oc1ccc(CN2CCC2(C)C(=O)NCc2ccc(C(F)(F)F)cc2)cc1` (stereo not drawn) was tested, and the inhibition was 4.17%.
For `CCc1nc2ccc(C(=O)Nc3cccc(OC)c3)cn2c1N(CCC(C)C)CCN(C)C`, the inhibition was 7.59%.
`CC(C)(C)c1ccc(S(=O)(=O)NC(=O)C2(C)CCN2C(=O)CC2CC2)cc1` (stereo not drawn) showed an inhibition of 4.79%.
For `COc1ccc(Cl)cc1-c1cc(C(=O)Nc2cc(OC)c(OC)c(OC)c2)[nH]n1`, the inhibition was -0.731%.
Molecule `CC(C)Cn1cc(-c2cncc3nccn23)cn1` has an inhibition of -0.067%.
With `CCCNC(=O)C1(C)CCCN(Cc2c(C)nn(-c3ccccc3)c2C)C1` (stereo not drawn) the inhibition was 1.08%.
In the case of `CCOC(=O)c1ccc(-c2ccc3ncnc(N(C)Cc4sccc4C)c3c2)o1`, the inhibition is reported as -3.79%.
In the case of `COc1cccc(-c2cc3nc(NCCOc4ccccc4Cl)n(C)c(=O)c3s2)c1`, the inhibition is reported as -11.2%.
`COc1ccc(C(NC(=O)C2CCN(CCCc3ccccc3)CC2)c2cccs2)cc1` (stereo not drawn) showed an inhibition of -3.76%.
`CCN(CCN(C)C)C(=O)c1ccc2nc(C)c(N(C)C(=O)CCc3ccccc3)n2c1` gave an inhibition of 5.52%.
For `Cc1ccc(-c2cnc(C(O)c3cc(Cl)cc(Cl)c3)[nH]2)cc1` (stereo not drawn), the inhibition was -2.73%.
`CC(=O)Nc1cccc(-c2cc(NC(C)=O)c3ncc(-c4ccccc4)n3c2)c1` showed an inhibition of 0.99%.
With `COc1cccc(CNc2nc(NCc3cccs3)nc3ccsc23)c1` the inhibition was -1.8%.
In the case of `Cc1ccccc1-c1csc(C(O)c2cccc(Cl)c2)n1` (stereo not drawn), the inhibition is reported as 4.37%.
Work on `CCN(CC)C(=O)C1CCCN(Cc2cccc(Cl)c2)C1` (stereo not drawn) yielded an inhibition of -5.23%.
For `CCCCC(=O)N(C)c1c(CC)nc2c(OCc3ccc(Cl)cc3Cl)cccn12`, the inhibition was -3.52%.
For `CCc1nc2c(OCCC3CCCCC3)cccn2c1N(C)C(=O)c1ccco1`, the inhibition was 4.27%.
`CCNC(=O)C1CCCN(C(=O)c2ccc(OC)cc2OC)CC1` (stereo not drawn) was tested, and the inhibition was -2.37%.
`COc1cccc(C(O)c2ncc(-c3ccc4ccccc4c3)[nH]2)c1` (stereo not drawn) gave an inhibition of 7.38%.
Work on `CCN(CC)c1ncnc2c1ncn2[C@H]1CN(Cc2cccs2)C[C@@H](CO)O1` yielded an inhibition of 5.5%.
`CC1(C(=O)NS(=O)(=O)c2ccc3ccccc3c2)CCN1C(=O)C1(c2ccc(Cl)cc2)CCC1` (stereo not drawn) gave an inhibition of 8.48%.
`CC(=O)NN=C(C)c1ccc(NC(=O)C2CC2)cc1` was tested, and the inhibition was 11.5%.
For `COc1cc(F)ccc1-c1cc(C(=O)NCC2CCCCC2)[nH]n1`, the inhibition was 25%.
